# Laboratory results as given in PubChem BioAssay (NCATS).
# Inconclusive results are not listed. A call without a number means that no potency is given here. Values without a mark were called inactive. Active and inactive are the calls of the source. Unless noted, calls come from the whole dose curve; as a rule, active = well fitted curve in the direction sought with a large enough effect; inconclusive = small, poorly fitted or top-dose-only effect, or another doubt; inactive = no such curve, though single readings can be large; an effect the other way counts as inactive or inconclusive.
# How the values were obtained:
# [1] = P-glycoprotein substrates identified in KB-8-5-11 adenocarcinoma cell line, qHTS therapeutic library screen (AID 1346987); note: nearly all actives have a fitted effect of over 65% in size; note: potency is the fitted concentration of half-maximal effect
# Procedure, shortened: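 Human cervical adenocarcinoma KB-8-5-11 cells, selected in colchicine to over-express P-gp and assayed without it, were exposed for 72 h to titrated compounds. An ATP-based luminescent viability signal gave AC50.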
# [2] = NS1 protein of Zika virus - qHTS assay to identify small molecule inhibitors in human HEK 293 cells (AID 1347053); note: series mostly up to about 46 µM; nearly all actives have a fitted effect of over 55% in size
# Procedure, shortened: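 In this cell-based screen, HEK 293 cultures received compound for one hour before Zika MR766 at MOI = 0.5. NS1 was quantified 24 hours later by TR-FRET, normalized to virus-free wells and infected wells.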
# [3] = Natriuretic polypeptide receptor (hNpr1) antagonism - Pilot counterscreen GloSensor control cell line (AID 1347045; calls by dose curve; note: series mostly up to about 38 µM)
# Procedure, shortened: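 The SNP-driven cGMP luminescence signal (50 uM, 20 min, room temperature) was measured in GloSensor HEK293 control cells. Compounds were tested as a LOPAC titration series and preincubated for 30-50 min.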
# [4] = target: Atrial natriuretic peptide receptor 1 (Homo sapiens) (UniProt P16066); assay: Natriuretic polypeptide receptor (hNpr1) antagonism - Pilot screen (AID 1347049; calls by dose curve;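 note: agonist-evoked cGMP luminescence read 20 min after hNppA addition; series mostly up to about 58 µM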)
# Atrial natriuretic peptide receptor 1 (Homo sapiens), sequence (P16066 whole entry, looked up): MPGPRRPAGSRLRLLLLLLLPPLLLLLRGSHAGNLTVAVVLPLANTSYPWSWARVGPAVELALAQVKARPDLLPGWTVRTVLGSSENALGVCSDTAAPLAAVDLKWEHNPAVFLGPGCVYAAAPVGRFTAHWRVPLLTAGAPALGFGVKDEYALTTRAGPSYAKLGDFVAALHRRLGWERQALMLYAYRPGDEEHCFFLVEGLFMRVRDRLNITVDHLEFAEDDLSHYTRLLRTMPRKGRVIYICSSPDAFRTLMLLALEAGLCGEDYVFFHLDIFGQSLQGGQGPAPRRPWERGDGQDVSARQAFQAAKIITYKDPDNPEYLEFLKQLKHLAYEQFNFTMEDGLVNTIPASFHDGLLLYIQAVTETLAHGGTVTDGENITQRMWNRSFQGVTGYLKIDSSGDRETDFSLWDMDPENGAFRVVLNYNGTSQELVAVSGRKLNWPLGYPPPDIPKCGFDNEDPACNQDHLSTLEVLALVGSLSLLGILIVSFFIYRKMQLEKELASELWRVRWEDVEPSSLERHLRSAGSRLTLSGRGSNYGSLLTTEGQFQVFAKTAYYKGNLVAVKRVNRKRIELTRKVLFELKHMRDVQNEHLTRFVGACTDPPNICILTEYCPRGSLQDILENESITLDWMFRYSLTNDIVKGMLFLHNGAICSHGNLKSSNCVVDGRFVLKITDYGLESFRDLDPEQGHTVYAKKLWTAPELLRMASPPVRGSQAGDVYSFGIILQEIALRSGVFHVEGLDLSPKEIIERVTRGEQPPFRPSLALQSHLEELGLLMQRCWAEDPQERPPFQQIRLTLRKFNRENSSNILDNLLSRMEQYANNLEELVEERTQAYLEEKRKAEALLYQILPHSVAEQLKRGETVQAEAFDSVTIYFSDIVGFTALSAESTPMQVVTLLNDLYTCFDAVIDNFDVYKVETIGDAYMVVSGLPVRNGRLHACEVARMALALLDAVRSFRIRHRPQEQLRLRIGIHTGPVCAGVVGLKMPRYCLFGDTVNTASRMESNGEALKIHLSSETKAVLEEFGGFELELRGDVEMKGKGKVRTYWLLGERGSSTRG
# Procedure, shortened: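 cGMP-sensor HEK293/hNpr1 cells, 1500/well, plated overnight at 37C. 2% GloSensor reagent, 2 h RT. Compound (23 nL pin transfer) 30 min RT, baseline luminescence pre-read. 0.1 nM hNppA, 20 min RT, post-read.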
# [5] = target: Atrial natriuretic peptide receptor 2 (Homo sapiens) (UniProt P20594); assay: Natriuretic polypeptide receptor (hNpr2) antagonism - Pilot subtype selectivity assay (AID 1347050; calls by dose curve)
# Atrial natriuretic peptide receptor 2 (Homo sapiens), sequence (P20594 whole entry, looked up): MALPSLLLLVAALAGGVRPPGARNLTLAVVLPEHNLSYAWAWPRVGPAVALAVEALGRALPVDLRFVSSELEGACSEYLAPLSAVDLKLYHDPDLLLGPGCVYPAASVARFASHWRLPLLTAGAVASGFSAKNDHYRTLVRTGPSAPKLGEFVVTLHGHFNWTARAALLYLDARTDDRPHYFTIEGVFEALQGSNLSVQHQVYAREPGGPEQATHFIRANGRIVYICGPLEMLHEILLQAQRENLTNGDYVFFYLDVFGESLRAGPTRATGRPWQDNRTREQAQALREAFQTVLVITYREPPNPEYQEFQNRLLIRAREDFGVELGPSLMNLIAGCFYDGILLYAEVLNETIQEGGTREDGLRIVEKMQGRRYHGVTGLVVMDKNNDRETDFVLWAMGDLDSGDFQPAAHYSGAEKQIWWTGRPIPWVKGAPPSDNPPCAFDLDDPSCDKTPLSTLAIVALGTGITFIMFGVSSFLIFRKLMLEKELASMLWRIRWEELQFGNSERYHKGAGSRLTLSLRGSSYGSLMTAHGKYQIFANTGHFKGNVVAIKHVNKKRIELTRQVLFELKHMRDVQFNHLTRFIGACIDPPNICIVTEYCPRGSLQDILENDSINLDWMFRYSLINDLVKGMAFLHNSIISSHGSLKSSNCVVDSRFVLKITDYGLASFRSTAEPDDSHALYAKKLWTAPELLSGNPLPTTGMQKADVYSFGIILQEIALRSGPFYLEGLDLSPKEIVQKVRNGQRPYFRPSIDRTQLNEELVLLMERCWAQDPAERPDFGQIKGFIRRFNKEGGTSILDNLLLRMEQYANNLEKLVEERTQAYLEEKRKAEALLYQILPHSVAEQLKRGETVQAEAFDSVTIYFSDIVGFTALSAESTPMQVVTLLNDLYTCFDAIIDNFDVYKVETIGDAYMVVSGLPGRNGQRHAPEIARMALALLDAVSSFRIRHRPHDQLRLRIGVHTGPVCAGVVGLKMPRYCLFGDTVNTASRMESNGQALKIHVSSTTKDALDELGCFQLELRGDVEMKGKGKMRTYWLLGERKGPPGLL
# Procedure, shortened: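 Luminescence from a genetically encoded cGMP luciferase biosensor in hNpr2-expressing HEK293 cells is read before and 20 min after adding 1 nM hNppC. Test compounds, in interplate 1:5 titrations, are added 30-50 min ahead of the agonist.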
# [6] = target: Tyrosine-protein phosphatase non-receptor type substrate 1 (Homo sapiens) + Leukocyte surface antigen CD47 (Homo sapiens) (UniProt P78324+Q08722); assay: CD47-SIRPalpha protein protein interaction - LANCE assay qHTS validation (AID 1347057; active = well fitted curve in the direction sought with a large enough effect in the signal ratio, with a control signal flat, not every such curve was filed as active; the % refers to the signal ratio; note: series mostly up to about 38 µM)
# Tyrosine-protein phosphatase non-receptor type substrate 1 (Homo sapiens) + Leukocyte surface antigen CD47 (Homo sapiens), sequence (P78324 whole entry, looked up, the tested form may be a part): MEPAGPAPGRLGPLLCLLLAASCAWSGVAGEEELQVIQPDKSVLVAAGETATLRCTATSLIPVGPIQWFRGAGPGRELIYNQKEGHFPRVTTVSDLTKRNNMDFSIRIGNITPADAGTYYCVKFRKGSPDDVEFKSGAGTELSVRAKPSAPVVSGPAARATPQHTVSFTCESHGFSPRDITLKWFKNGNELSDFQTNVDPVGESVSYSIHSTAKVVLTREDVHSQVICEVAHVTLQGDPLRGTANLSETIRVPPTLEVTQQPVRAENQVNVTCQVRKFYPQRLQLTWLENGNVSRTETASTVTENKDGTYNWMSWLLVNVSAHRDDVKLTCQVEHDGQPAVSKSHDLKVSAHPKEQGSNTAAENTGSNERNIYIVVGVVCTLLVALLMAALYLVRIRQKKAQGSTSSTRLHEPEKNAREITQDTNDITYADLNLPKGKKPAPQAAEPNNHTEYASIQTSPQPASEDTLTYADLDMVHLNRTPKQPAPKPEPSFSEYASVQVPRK
# Tyrosine-protein phosphatase non-receptor type substrate 1 (Homo sapiens) + Leukocyte surface antigen CD47 (Homo sapiens), sequence (Q08722 whole entry, looked up, the tested form may be a part): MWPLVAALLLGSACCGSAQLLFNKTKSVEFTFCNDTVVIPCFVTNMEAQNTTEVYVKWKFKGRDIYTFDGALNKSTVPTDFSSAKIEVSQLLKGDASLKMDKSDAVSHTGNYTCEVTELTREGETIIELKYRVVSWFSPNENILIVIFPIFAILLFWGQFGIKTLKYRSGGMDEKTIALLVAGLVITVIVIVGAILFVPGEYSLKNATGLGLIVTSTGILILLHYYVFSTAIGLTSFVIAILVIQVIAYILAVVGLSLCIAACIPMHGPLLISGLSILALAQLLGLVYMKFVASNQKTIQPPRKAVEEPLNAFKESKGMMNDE
# Procedure, shortened: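 Inhibition of soluble CD47/SIRPalpha ectodomain association by titrated compounds, measured as 665/615 nm time-resolved FRET ratio after sequential 30 min room-temperature incubations.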
structure (smiles),measurement,setting,value
CCN(CC)C(=O)/C(C#N)=C/c1cc(O)c(O)c([N+](=O)[O-])c1,Potency,[1],inactive
same,Potency,[2],inactive
CN=C(NC#N)Nc1ccc(C2=NNC(=O)CC2C)cc1 (stereo not given),Potency,[1],inactive
same,Potency,[2],inactive
CCn1cc(C(=O)O)c(=O)c2cnc(N3CCCC3)nc21,Potency,[1],inactive
same,"activity change, negative = inhibition",[2],-25.1% [at 9.2 µM]
CCCCCCc1ccc(O)cc1O,Potency,[1],inactive
same,Potency,[2],inactive
OCc1ccccc1O,Potency,[1],inactive
same,Potency,[2],inactive
C[C@H]1C[C@H]2[C@@H]3CCC4=CC(=O)C=C[C@]4(C)[C@@]3(Cl)[C@@H](O)C[C@]2(C)[C@@]1(O)C(=O)CO,Potency,[1],inactive
same,Potency,[2],inactive
C/C=C/c1ccc(OC)cc1,Potency,[1],inactive
same,Potency,[2],inactive
CC(=O)c1ccc2c(c1)N(CCCN1CCC(CCO)CC1)c1ccccc1S2,Potency,[1],inactive
same,Potency,[2],inactive
CCCSS/C(CCO)=C(\C)N(C=O)Cc1cnc(C)nc1N,Potency,[1],inactive
same,Potency,[2],inactive
CCOc1ccc2nc3cc(N)ccc3c(N)c2c1,Potency,[1],inactive
same,Potency,[2],inactive
COc1cc(/C=C/C(=O)O[C@H]2CC[C@]34C[C@]35CC[C@]3(C)[C@@H]([C@H](C)CCC=C(C)C)CC[C@@]3(C)[C@@H]5CC[C@H]4C2(C)C)ccc1O,Potency,[1],inactive
same,Potency,[2],inactive
Cc1ccc(O)c2ncccc12,Potency,[1],inactive
same,Potency,[2],inactive
CC(=O)Nc1c(I)cc(I)c(C(=O)O)c1I,Potency,[1],inactive
same,Potency,[2],inactive
CCCCCC=CCC=CCCCCCCCC(=O)OCC,Potency,[1],inactive
same,Potency,[2],inactive
C[C@H](CCC(=O)O)[C@H]1CC[C@H]2[C@@H]3C(=O)C[C@@H]4CC(=O)CC[C@]4(C)[C@H]3CC(=O)[C@]12C,Potency,[1],inactive
same,Potency,[2],inactive
O=C1OC2(c3ccc(O)cc3Oc3cc(O)ccc32)c2ccccc21,Potency,[1],inactive
same,Potency,[2],inactive
CC(=O)[C@H]1CC[C@H]2[C@@H]3C[C@H](C)C4=CC(=O)CC[C@]4(C)[C@H]3[C@@H](O)C[C@]12C,Potency,[1],6.99 µM (active)
same,Potency,[2],inactive
Cc1c(C(C)C)c(=O)n(-c2ccccc2)n1C,Potency,[1],inactive
same,Potency,[2],inactive
CN=C(NC#N)NCCSCc1csc(N=C(N)N)n1,Potency,[1],inactive
same,Potency,[2],inactive
CC1(C)O[C@@H]2C[C@H]3[C@@H]4C[C@H](F)C5=CC(=O)C=C[C@]5(C)[C@H]4[C@@H](O)C[C@]3(C)[C@]2(C(=O)CO)O1,Potency,[1],inactive
same,Potency,[2],inactive
CC1(C)O[C@@H]2C[C@H]3[C@@H]4CCC5=CC(=O)CC[C@]5(C)[C@@]4(F)[C@@H](O)C[C@]3(C)[C@]2(C(=O)CCl)O1,Potency,[1],inactive
same,Potency,[2],inactive
CCN(CC)CCOC(=O)C(c1ccccc1)C1CCCCC1 (stereo not given),Potency,[1],inactive
same,Potency,[2],inactive
Nc1ccc(C(=O)Nc2ccccc2N)cc1,Potency,[1],16.4 µM (active)
same,Potency,[2],inactive
COc1cc2c(cc1OC)C(=O)C(CC1CCN(Cc3ccccc3)CC1)C2 (stereo not given),Potency,[1],8.2 µM (active)
same,Potency,[2],inactive
CCOC(=O)[C@H](CCc1ccccc1)N[C@@H](C)C(=O)N1Cc2ccccc2C[C@H]1C(=O)O,Potency,[1],inactive
same,Potency,[2],inactive
C1CCc2nnnn2CC1,outcome,[3],inactive
same,outcome,[4],inactive
same,outcome,[5],inactive
same,Potency,[2],inactive
same,outcome,[6],inactive
Cc1ccc(C(=O)C(C)CN2CCCCC2)cc1 (stereo not given),Potency,[1],inactive
same,Potency,[2],inactive
CC(CCc1ccccc1)NCC(O)c1ccc(O)c(C(N)=O)c1 (stereo not given),outcome,[4],inactive
same,outcome,[5],inactive
same,Potency,[2],inactive
same,outcome,[6],inactive
COC(=O)[C@H]1[C@H]2C[C@H]3c4[nH]c5ccccc5c4CCN3C[C@H]2CC[C@@H]1O,outcome,[4],inactive
same,outcome,[5],inactive
same,Potency,[2],inactive
COc1cc(NS(C)(=O)=O)ccc1Nc1c2ccccc2nc2ccccc12,outcome,[4],inactive
same,outcome,[5],inactive
CCN1CCC[C@H]1CNC(=O)c1c(OC)ccc(Br)c1OC,Potency,[2],inactive
O=C1CCC(c2ccc(-n3ccnc3)cc2)=NN1,outcome,[3],inactive
same,outcome,[4],inactive
same,outcome,[5],inactive
same,Potency,[2],inactive
same,outcome,[6],inactive
CC1=C(C(=O)O)N2C(=O)[C@@H](NC(=O)[C@H](N)c3ccc(O)cc3)[C@H]2SC1,Potency,[2],inactive
CC(=O)Oc1ccc(C(c2ccc(OC(C)=O)cc2)c2ccccn2)cc1,Potency,[1],inactive
same,Potency,[2],inactive
c1ccc(CNCCNCc2ccccc2)cc1,Potency,[1],inactive
same,Potency,[2],inactive
Cc1c(N(C)CS(=O)(=O)O)c(=O)n(-c2ccccc2)n1C,Potency,[2],inactive
CCCn1c(=O)[nH]c(=O)c2[nH]cnc21,outcome,[3],inactive
same,outcome,[4],inactive
same,outcome,[5],inactive
same,Potency,[2],inactive
same,outcome,[6],inactive
CC[C@H](C)C(=O)O[C@H]1CCC=C2C=C[C@H](C)[C@H](CC[C@@H]3C[C@@H](O)CC(=O)O3)[C@H]21,outcome,[3],inactive
same,outcome,[4],inactive
same,outcome,[5],inactive
same,Potency,[2],inactive
same,outcome,[6],inactive
Oc1ccc(Cl)cc1Sc1cc(Cl)ccc1O,Potency,[2],inactive
CC(C)COC(=O)OCN1C(=O)CN(CCN2CC(=O)N(COC(=O)OCC(C)C)C(=O)C2)CC1=O,outcome,[3],inactive
same,outcome,[4],inactive
same,outcome,[5],inactive
same,Potency,[2],inactive
same,outcome,[6],inactive
CC(C)(C)NC(=O)[C@@H]1CN(Cc2cccnc2)CCN1C[C@@H](O)C[C@@H](Cc1ccccc1)C(=O)N[C@H]1c2ccccc2C[C@H]1O,Potency,[2],inactive
